Assay outcomes: PubChem, National Center for Advancing Translational Sciences (NCATS)
Compounds with a hit are over-represented: about 7.3% of the library has one in this group of screens.
Rab9 prom act = qHTS Assay for Rab9 Promoter Activators; Huh7 Rab9 promoter-luciferase reporter, luminescence, 24 h; Potency, µM (top dose mostly 9.22 µM), for the others: at the highest dose activation, negative = inhibition, hits mostly activators; hit rate 2.8% among 320,000; AID 485297, 2010; also: % of control where 0% means no effect; nearly all actives have a fitted effect of over 60% in size
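Huh7 cells stably carrying Rab9 promoter–luciferase reporter, plated 1500 cells/well, compound added after 2 h and incubated 24 h at 37 °C; luciferase luminescence then read after 10 min with detection reagent.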
SMN2 splice up = qHTS Assay for Enhancers of SMN2 Splice Variant Expression | Potency, µM (top dose mostly 46.1 µM), without a hit: at the top dose activity change, positive = activation, usual class: activators | AID 1458, 2008 | HEK293 SMN2-luciferase splicing reporter, luminescence, 30-36 h | hit rate 2.8% among 210,000; also: % of control where 0% means no effect; nearly all actives have a fitted effect of over 55% in size
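HEK293 cells carry an SMN2 minigene-luciferase reporter in which exon 7 inclusion puts luciferase in frame. Cells were seeded at 2000 cells/well, attached for 10-12 hours, then exposed to compounds for 30-36 hours at 37C before ONE-Glo luminescence.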
FLuc modulator = qHTS profiling assay for firefly luciferase inhibitor/activator using purifed enzyme and Km concentrations of substrates (counterscreen for miR-21 project); purified FLuc, Km substrates, luminescence inhibition; hit rate 6.9% among 360,000; AID 588342, 2011; Luciferin 4-monooxygenase (Photinus pyralis), P08659; Potency, µM (highest dose often 57.5 µM), for the others: top-dose activity change, negative = inhibition, usual class: inhibitors;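 also: plate controls were vehicle for no effect and reference inhibitor for full effect; nearly all actives have a fitted effect of over 55% in size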
Target sequence (P08659 whole entry, looked up): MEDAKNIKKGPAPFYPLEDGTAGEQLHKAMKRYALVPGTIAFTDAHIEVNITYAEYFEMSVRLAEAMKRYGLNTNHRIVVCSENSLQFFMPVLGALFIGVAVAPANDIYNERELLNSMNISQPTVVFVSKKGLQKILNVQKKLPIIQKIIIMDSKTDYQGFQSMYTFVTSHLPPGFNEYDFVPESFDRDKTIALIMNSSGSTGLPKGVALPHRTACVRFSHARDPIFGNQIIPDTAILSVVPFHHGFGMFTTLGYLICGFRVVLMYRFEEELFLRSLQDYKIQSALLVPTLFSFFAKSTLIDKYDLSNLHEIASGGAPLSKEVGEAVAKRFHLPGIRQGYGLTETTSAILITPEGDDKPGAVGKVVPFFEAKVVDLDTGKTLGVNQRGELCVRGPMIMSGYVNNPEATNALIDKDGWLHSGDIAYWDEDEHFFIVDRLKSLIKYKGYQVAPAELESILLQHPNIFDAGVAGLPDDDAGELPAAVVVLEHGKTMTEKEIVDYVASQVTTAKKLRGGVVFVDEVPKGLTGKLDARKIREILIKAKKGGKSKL
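Biochemical qHTS of compounds, final roughly 60 µM downward over six points, against 10 nM purified firefly luciferase using Km concentrations of substrates (10 uM D-luciferin, 10 uM ATP) in Tris acetate pH 7.5 buffer; luminescence output.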
KinaseGlo FLuc = Counterscreen for Luciferase (Kinase-Glo TM) Inhibition; Kinase-Glo luciferase, ATP luminescence, 8 min; Potency, µM (series often up to 38.3 µM), for the others: at the top dose activity change, negative = inhibition, most hits filed as inhibitors; hit rate 0.28% among 200,000; Luciferin 4-monooxygenase (Photuris pensylvanica), Q27757; AID 1379, 2008; also: % is scaled to controls: 0 for no effect and ±100 for the full control effect; nearly all actives have a fitted effect of over 60% in size
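Light output from Kinase-Glo luciferase with luciferin and 10 uM ATP in 50 mM imidazole pH 7.2, KCl, MgCl2, Tween 20, BSA; compound pin-delivered, 8-min ambient incubation, then luminescence read.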
NPC1 promoter act = qHTS Assay for NPC1 Promoter Activators; Huh7 NPC1 promoter luciferase reporter, 24 h; Potency, µM (top dose mostly 9.22 µM), without a hit: at the highest dose activation, most hits filed as activators; hit rate 2.4% among 320,000; AID 485313, 2010; also: % of control where 0% means no effect; nearly all actives have a fitted effect of over 60% in size
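Cells: Huh7 expressing luciferase under the NPC1 promoter, 1500/well. Seeded 2 h, compound added, incubated 24 h at 37 °C. Luciferase reagent, 10 min ambient, then luminescence.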
* hit, by the source's call; [ ] = another dose, or the depositor's remark. Calls follow the shape of the dose curve; as a rule, active = well fitted curve in the direction sought with a large enough effect; inconclusive = small, poorly fitted or top-dose-only effect, or another doubt; inactive = no such curve, though single readings can be large; an effect the other way counts as inactive or inconclusive. Potency is read from the fitted curve at half-maximal effect.

Screening COc1ccc(/C=C/C(=O)Nc2cccc(N3CCOCC3)c2)cc1OC returned Rab9 prom act 3%, SMN2 splice up 11%, FLuc modulator 27µM*, KinaseGlo FLuc 0% and NPC1 promoter act 4%.
For O=C(NCCC1=CCCCC1)c1ccc2c(c1)N(Cc1ccc(Cl)cc1)C(=O)c1ccccc1S2=O (centres undefined) the results were SMN2 splice up 1% and FLuc modulator -5%.
For COc1cccc([C@@H]2Oc3ccc(OC)cc3C[C@H]2O)c1 the results were SMN2 splice up 17% and KinaseGlo FLuc 2%.
Screening CCCc1ccc(-c2ccc(C(=O)Oc3ccc(Br)cc3)cc2)nc1 returned SMN2 splice up 4% and FLuc modulator -4%.
Cc1ccc(C)n1-c1nnc(N2CCCC(C(=O)Nc3ccccc3Br)C2)s1 (centres undefined) was read as SMN2 splice up 4% and FLuc modulator 7%.
For Cc1cccc(/C(N)=N/OC(=O)Cc2cccs2)c1 the results were Rab9 prom act inconclusive, SMN2 splice up 10%, FLuc modulator 13µM*, KinaseGlo FLuc -4% and NPC1 promoter act inconclusive.
For O=C(Cn1ncc2c3ccccc3n(Cc3cccc(Cl)c3)c2c1=O)NCCCN1CCCCC1 the results were SMN2 splice up 7% and FLuc modulator -2%.
O=C(Nc1ccc(N2CCOCC2)c(Cl)c1)c1cccnc1 was read as Rab9 prom act 25%, SMN2 splice up inconclusive, FLuc modulator inconclusive, KinaseGlo FLuc 0% and NPC1 promoter act 26%.
`Cc1c(-c2ccccc2)nc2ccccc2c1C(=O)Oc1ccc([N+](=O)[O-])cc1` gave Rab9 prom act -12%, SMN2 splice up 6%, FLuc modulator 2%, KinaseGlo FLuc -1% and NPC1 promoter act -6%.
`N#C/C(=C\c1ccc(Cl)cc1)C(=O)NCC1CCCO1` (centres undefined) gave SMN2 splice up 1% and FLuc modulator inconclusive.
Cc1ccccc1C1=NC(c2ccc(F)cc2F)ON1 (centres undefined) was read as Rab9 prom act 24%, SMN2 splice up 35%, FLuc modulator 24µM*, KinaseGlo FLuc -7% and NPC1 promoter act 1%.
COc1cccc(/C=C2\SC(=S)N(CCC(=O)NC3C=CS(=O)(=O)C3)C2=O)c1 (centres undefined) was read as Rab9 prom act 2%, FLuc modulator 4.8µM* and NPC1 promoter act 21%.
For Cc1ccc(N/N=C2/CCCNC2=O)cc1 the results were Rab9 prom act 6%, SMN2 splice up 11%, FLuc modulator inconclusive, KinaseGlo FLuc -2% and NPC1 promoter act 3%.
`O=C(N/N=C\c1ccc([N+](=O)[O-])s1)C1COc2ccccc2O1` (centres undefined) gave Rab9 prom act 1.1µM*, FLuc modulator 4% and NPC1 promoter act inconclusive.
For O=C1NC[C@H](c2ccccc2)N1 the results were SMN2 splice up 7% and KinaseGlo FLuc 0%.
`COc1ccccc1C(=O)NNC(=O)c1ccc(Cl)cc1` gave Rab9 prom act 26%, FLuc modulator 15µM*, KinaseGlo FLuc -4% and NPC1 promoter act 16%.
Screening O=C(Nc1ccc(F)cc1)Nc1ccc(N2CCOCC2)c2nonc12 returned Rab9 prom act 2.2µM*, SMN2 splice up inconclusive, FLuc modulator inconclusive, KinaseGlo FLuc -11% and NPC1 promoter act inconclusive.
Screening Cc1ccc(NC(=S)/N=C(\N)Nc2nc(C)c3ccccc3n2)cc1C returned Rab9 prom act -10%, SMN2 splice up -29%, FLuc modulator 11µM*, KinaseGlo FLuc 1% and NPC1 promoter act -8%.
For CCOC(=O)C1CCN(Cc2nnnn2CCc2ccccc2)CC1 the results were Rab9 prom act 1.6µM*, FLuc modulator inconclusive, KinaseGlo FLuc -4% and NPC1 promoter act 4µM*.
Screening O=C(N/C(=C/c1cccc(Br)c1)c1nc(=S)[nH][nH]1)c1ccccc1 returned Rab9 prom act 7%, SMN2 splice up 3%, FLuc modulator 6.7µM*, KinaseGlo FLuc 0% and NPC1 promoter act -1%.
